Assay outcomes (PubChem BioAssay)
5HT1E ag – 5-HT1E (human) receptor agonism; P28566; CHO 5-HT1E Ga15 NFAT-bla reporter, FRET; 0% DMSO wells, 100% control agonist wells; activation, % at 6 µM; 0.69% of 65,000 active; AID 574;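 active = activation above a set limit, the screen-wide mean activation plus 3 SD, cut at about 8.5% in these data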;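 note: 100% = positive control agonist at 1 µM giving full maximal response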
5-HT1A blocker – blocks the human serotonin 5-HT1a receptor | P08908 | CHO 5-HT1a Ga15 NFAT-bla reporter, antagonist mode | inhibition, % at 10 µM | 0.68% of 62,000 active;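 active = inhibition above the mean of all tested compounds plus 3 SD, cut at about 43% in these data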;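 note: receptor stimulated by 5-CT agonist at 100 nM near EC80; beta-lactamase reporter measured by ratiometric fluorescence of a cleavable substrate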
Target sequence (P08908 whole entry, looked up): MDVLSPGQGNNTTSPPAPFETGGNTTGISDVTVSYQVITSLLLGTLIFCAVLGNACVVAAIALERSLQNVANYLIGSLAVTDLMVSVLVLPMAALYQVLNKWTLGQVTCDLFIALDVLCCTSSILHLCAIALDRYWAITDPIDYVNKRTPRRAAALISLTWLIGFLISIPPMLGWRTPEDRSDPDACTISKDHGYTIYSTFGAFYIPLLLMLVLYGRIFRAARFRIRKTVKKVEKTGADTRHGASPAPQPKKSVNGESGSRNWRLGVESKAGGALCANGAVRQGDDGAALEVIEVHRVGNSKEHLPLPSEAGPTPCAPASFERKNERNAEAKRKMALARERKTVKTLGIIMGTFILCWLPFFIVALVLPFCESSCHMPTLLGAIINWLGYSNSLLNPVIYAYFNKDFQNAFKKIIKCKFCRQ
5HT1E antag – antagonists of human 5-HT1E serotonin receptor; 0.99% of 65,000 active; inhibition, % at 6 µM; CHO 5-HT1E Ga15 NFAT-bla reporter, FRET, antagonist;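 active = inhibition above a set limit, the mean inhibition across every tested compound plus 3 SD, cut at about 29% in these data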;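 note: signal is the 460 over 535 nm emission ratio of beta-lactamase substrate; 0% = agonist plus DMSO wells and 100% = wells without agonist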
HER2 expr 66K – Her2 kinase expression inhibition; 0.69% of 65,000 active; HER2 level % of control, % at 10 µM; SKBR-3 HER2 protein level, AlphaScreen, 18-24 h; stronger effect = lower value;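 active = HER2 level under 5% of the carrier-only control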;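 note: 100% = DMSO carrier and 0% = 500 nM PU-H71 HSP90 inhibitor; lower value means stronger loss of Her2 protein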
5HT1a ag – agonists of human 5-HT1a serotonin receptor | 0.56% of 65,000 active | activation, % at 10 µM | CHO 5-HT1a Ga15 NFAT-bla reporter, FRET ratio; 0% basal, 100% maximal reference agonist | P08908;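 active = activation above the screen-wide mean activation plus 3 SD, cut at about 19% in these data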;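 note: 0% = DMSO wells and 100% = 5-CT at EC100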
* = called active by the depositor; · = not tested or not shown. Rows were chosen to be rich in hits. Some 3% of all compounds tested hit in one or more screens of this group.

SMILES | 5HT1E ag | 5-HT1A blocker | 5HT1E antag | HER2 expr 66K | 5HT1a ag
CCn1cc(C(=O)Nn2cnnc2)c(=O)c2ccc(C)nc21 | 0 | -2 | -14 | 91 | -3
CC(=O)Nc1nc(=O)c2ccccc2s1 | -1 | 47* | -10 | 95 | -5
O=C(CN1CCN(c2ccc(Cl)cc2)CC1)c1ccc2c(c1)OCO2 | 15* | 5 | 15 | 63 | -3
COc1cccc(C(CC(=O)NCc2ccco2)NS(=O)(=O)c2ccc(C)cc2)c1OC (configuration not stated) | 0 | -3 | 1 | 134 | 0
C=CCn1c(SCC(=O)N2CCOCC2)nc2scc(-c3ccco3)c2c1=O | -2 | 1 | 13 | 75 | 29*
O=P(O)(c1ccc(Cl)cc1)c1ccc(Cl)cc1 | 0 | -8 | -7 | 71 | 0
CCOC(=O)C1=C(C)Nc2nnnn2C1c1ccc(OC)c(Br)c1 (configuration not stated) | 0 | 10 | -2 | 110 | 1
CCN(Cc1ccncc1)C(=O)c1cccs1 | -1 | -1 | 0 | 103 | 0
CCSC1(SCC)N=C(N)C2(C#N)C(c3ccccc3)NC3=C(CCC3)C12C#N (configuration not stated) | 0 | 27 | 6 | 91 | -3
CC1(c2ccc3c(c2)OCO3)NC(=O)N(CC(=O)Nc2ccc(N3CCOCC3)cc2)C1=O (configuration not stated) | 0 | 0 | 1 | 168 | 2
N#Cc1nc(-c2cccc3ccccc23)oc1N1CCCCC1 | 1 | -16 | -6 | 125 | 1
CCOC(=O)c1c(NC(=O)CSc2nnc(-c3cccnc3)o2)sc(C(C)=O)c1C | 0 | 0 | 30* | 109 | -1
COc1ccc(Nc2nc(OC)nc(N3CCN(c4ccc(OC)cc4)CC3)n2)cc1 | 0 | -1 | -5 | 85 | -2
CCOC(=O)c1c(NC(=O)CSc2nc3cccnc3n2C)sc(C(C)=O)c1C | 2 | 17 | 43* | 101 | 0
FC(F)(F)c1cccc(N2CCN(Cc3ccoc3)CC2)c1 | 14* | -1 | 2 | 106 | 15
CCN(CC)c1ccc2cc(C(=O)Nc3cccnc3N3CCOCC3)c(=O)oc2c1 | 0 | 2 | 0 | 98 | 2
COc1cccc(N2CC(O)=C(c3nc4ccccc4c(=O)[nH]3)C2=N)c1 | -1 | 16 | 34* | 85 | -1
COC(=O)c1[nH]c2cccc(Cl)c2c1NC(=O)CN(C)C1CCCCC1 | 0 | 19 | 10 | 87 | -3
N/C(=N\c1nc2ccccc2o1)NC(=O)c1ccccc1NC(=O)c1ccccc1 | 0 | · | -18 | 48 | 1
O=C1CSC(c2ccccc2F)N1c1cc(Cl)ccc1O (configuration not stated) | -1 | 8 | 30* | 61 | -2
COc1ccc(N2C(=O)C3CCCN3C2c2cccc(OC)c2OC)cc1 (configuration not stated) | 0 | 1 | 4 | 109 | 101*
CCN(Cc1ccccc1)C(c1cccs1)c1nnnn1C1CCCCC1 (configuration not stated) | 0 | 44* | 7 | 92 | -1
C=CCc1ccccc1OCC(O)CNC (configuration not stated) | 9.4* | 7 | -4 | 94 | 0
Cc1cccc(NC(=O)Cn2c(C)c(C#N)c3ccccc32)c1C | 0 | 35 | -1 | 113 | -1
CCOC(=O)Cn1nnc(-c2cccc(OC)c2)n1 | -1 | 11 | 10 | 114 | 0
SMILES | 5HT1E ag | 5-HT1A blocker | 5HT1E antag | HER2 expr 66K | 5HT1a ag
c1ccc(-c2cc(-c3nn4c(-c5ccco5)nnc4s3)c3ccccc3n2)cc1 | 0 | 8 | 17 | 111 | 0
c1coc(CNC2CCCCCCC2)c1 | -1 | 5 | 13 | 116 | 42*
Cc1cc(=O)oc2cc(OCC(=O)N3c4ccccc4CC3C)ccc12 (configuration not stated) | 0 | 24 | 33* | 72 | -1
Cc1nc2nc(C)c(CCC(=O)N3CCOCC3)c(C)n2n1 | 0 | 2 | -7 | 168 | -3
COc1cccc(-c2nnn(CC(=O)O)n2)c1 | 1 | -2 | 6 | -22* | -4
O=C(CSc1nc(-c2ccc(F)cc2)cs1)N1CCN(C(=O)c2ccco2)CC1 | 0 | -7 | 6 | 79 | -1
CSC1=NCCN1C(=O)c1ccc(S(=O)(=O)N(C)C)cc1 | -1 | 2 | 4 | 82 | -1
COCCNC(=O)c1c(N)n(CCC2=CCCCC2)c2nc3ccccc3nc12 | 8 | · | -26 | 100 | 29*
CC(NS(=O)(=O)c1ccccc1)C(=O)Nc1ccc(S(N)(=O)=O)cc1 (configuration not stated) | 0 | 1 | 7 | 104 | -2
CC(=O)Nc1nc(SCCCc2ccccc2)n[nH]1 | 0 | 16 | 4 | 98 | -2
Cc1ccc(NC(=O)c2oc3ccccc3c2NC(=O)c2ccc3c(c2)OCO3)cc1 | 0 | 2 | 10 | 112 | -3
CC1=CC(C)(C)N(C(=O)c2ccc(F)cc2)c2cc3c(cc21)OCO3 | -1 | 43* | -4 | 75 | -5
Cc1cc(=O)oc2cc(OCC(O)CN3CCc4ccccc4C3)ccc12 (configuration not stated) | 1 | 8 | -13 | 118 | 3
O=C1C2C3C=CC(CO)(O3)C2C(=O)N1c1ccc(-c2ccccc2)cc1 (configuration not stated) | 0 | 88* | 61* | 28 | -6
CCc1ccc(NC(=O)CCNS(=O)(=O)c2cccc3nonc23)cc1 | 0 | -12 | 0 | 92 | -3
COc1ccc2c(=O)c3c(=O)n(Cc4ccco4)c(-c4ccc(C)cc4)nc3oc2c1 | 2 | -3 | -6 | 4.8* | -1
CC(=O)Nc1cccc(-c2nnc(SCc3ccccc3C#N)n2C)c1 | -1 | -12 | 1 | 112 | -5
O=C(O)c1ccc(OCC(O)Cn2cnc3ccccc32)cc1 (configuration not stated) | 9.3* | 3 | -11 | 112 | 0
Nn1cc(-c2ccccc2)nc1SCC(=O)N1CCN(S(=O)(=O)c2ccc(Cl)cc2)CC1 | 1 | -4 | -8 | 106 | -3
Cc1cccc(N(CC(=O)NCc2ccc3c(c2)OCO3)C(=O)CCC(=O)Nc2ccccn2)c1C | -1 | 7 | 4 | 129 | -1
O=C(NCc1ccccn1)c1nnc(Cc2ccc(Cl)cc2)o1 | 1 | 5 | 4 | 94 | -3
CSc1nc2ccc(NC(=O)C3CCCO3)cc2s1 (configuration not stated) | 52* | 7 | 17 | 104 | -2
COc1ccc(Cl)cc1NC(=O)c1ccco1 | 23* | 8 | -6 | 31 | 0
CCOC(=O)c1[nH]c(C)c(CN(Cc2ccco2)C(=O)C(F)(F)F)c1C | -1 | 6 | 7 | 84 | 0
O=C(CCCN1CCC(c2ccccc2)C1)c1ccc2c(c1)OCCO2 (configuration not stated) | 8 | 82* | -1 | 93 | 6
CCCn1nc(-c2nnc(-c3ccc(C)c(C)c3)o2)c2ccccc2c1=O | 1 | 3 | -12 | 127 | 3
CSCC[C@H](NC(=O)Nc1ccc(C)cc1C)C(=O)O | 0 | -4 | 5 | 119 | 111*
